About 79,000 compounds went through this panel and 15% of them were active in at least one assay; those are over-represented in the sample as a whole. Calls of active or inactive are those of the source. Cut-off read from the data, not from the text of the source: active = growth inhibition above about 70%; inactive = the rest.
Columns and labels:
[1] = NCI Yeast Anticancer Drug Screen. Data for the rad50 strain (AID 155);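 note: 0% = growth of vehicle-only cultures of the same strain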; settings: S. cerevisiae rad50 strain growth inhibition, stronger effect = higher value
Outline: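 Genetically altered yeast (DNA repair pathway); compound treatment; growth inhibition vs vehicle ctrl.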

[2] = NCI Yeast Anticancer Drug Screen. Data for the mec2-1 strain (AID 157); settings: S. cerevisiae mec2-1 strain, stronger effect = higher value
Outline: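 Growth inhibition is read against vehicle-treated controls after compound exposure of the mec2-1 yeast strain, which is defective in DNA damage repair or cell cycle control.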

[3] = NCI Yeast Anticancer Drug Screen. Data for the sgs1 mgt1 strain (AID 161);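 note: 0% = growth of cultures given vehicle only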; settings: S. cerevisiae sgs1 mgt1 strain, stronger effect = higher value
Outline: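 Percent growth inhibition was derived by comparing compound-exposed mutant yeast with vehicle-exposed cultures. The strain carries alterations in DNA damage repair.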

[4] = NCI Yeast Anticancer Drug Screen. Data for the cln2 rad14 strain (AID 165);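 note: 0% = growth equal to vehicle treated cultures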; settings: S. cerevisiae cln2 rad14 strain, stronger effect = higher value
Outline: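 Growth inhibition, relative to vehicle-treated controls, is the read-out. The test organism is a yeast strain with defined genetic alterations, cln2 rad14.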

[5] = NCI Yeast Anticancer Drug Screen. Data for the bub3 strain (AID 167); settings: S. cerevisiae bub3 mutant strain, stronger effect = higher value
Outline: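 Yeast carrying a defined mutation is treated with each compound, and growth is compared with that of vehicle-exposed cells to give inhibition.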

[6] = NCI Yeast Anticancer Drug Screen. Data for the mlh1 rad18 strain (AID 175); settings: S. cerevisiae mlh1 rad18 strain growth inhibition, stronger effect = higher value
Outline: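 Cells of a genetically altered yeast strain, deficient in DNA damage repair, were treated with compound. Their growth was then compared with that of vehicle-treated cultures to give inhibition.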

[7] = at 5.0 µM (retest, dose inferred, filed as 0.5)
[8] = at 50.0 µM (retest, dose inferred, filed as 5.0)

Measured: growth inhibition

c1ccc2c(c1)C[N+]1(CCCCCCC1)C2
inactive: [1]; [7] 19% | [1]; [8] 51% | [2]; [7] 6% | [2]; [8] 64% | [3]; [7] -2% | [3]; at 50.0 µM 69.9% | [4]; [7] -14% | [4]; [8] 25% | [4]; at 50.0 µM 53.6% | [5]; [7] -3% | [5]; [8] 36% | [5]; at 50.0 µM 58.9% | [6]; [7] 6% | [6]; at 50.0 µM 65.8%
active: [1]; at 50.0 µM 74.2% | [2]; at 50.0 µM 72.7% | [3]; [8] 77% | [6]; [8] 88%

CC(=O)CC(C)=NCCN=C(C)CC(C)=O.[Pd]
inactive: [1]; [7] -6% | [1]; [8] 61% | [2]; [7] -1% | [2]; at 50.0 µM 67.2% | [3]; [7] 0% | [4]; [7] -5% | [4]; [8] 41% | [4]; at 50.0 µM 53% | [5]; [7] -1% | [5]; [8] 60% | [6]; [7] -9%
active: [1]; at 50.0 µM 76% | [2]; [8] 78% | [3]; [8] 96% | [3]; at 50.0 µM 94.3% | [5]; at 50.0 µM 76.2% | [6]; [8] 74% | [6]; at 50.0 µM 83.7%

Cc1cccc[c]1[Sn]([Cl])([O][Sn]([Cl])([c]1ccccc1C)[c]1ccccc1C)[c]1ccccc1C
active: [1]; [8] 97% | [1]; at 50.0 µM 88.3% | [2]; [8] 98% | [2]; at 50.0 µM 90.8% | [3]; [8] 98% | [3]; at 50.0 µM 89% | [4]; [8] 96% | [4]; at 50.0 µM 88.3% | [5]; [8] 98% | [5]; at 50.0 µM 88.2% | [6]; [7] 85% | [6]; [8] 96% | [6]; at 50.0 µM 89.5%
inactive: [1]; [7] 61% | [2]; [7] 46% | [3]; [7] 40% | [4]; [7] 20% | [5]; [7] 42%

CCCCCCC(/C=C/c1c(Cl)cccc1Cl)=N\O
active: [1]; at 50.0 µM 83.4% | [2]; at 50.0 µM 91.7% | [3]; at 50.0 µM 91.3% | [5]; at 50.0 µM 92.8% | [6]; at 50.0 µM 94.2%
inactive: [1]; [7] -4% | [1]; [8] 24% | [2]; [7] -4% | [2]; [8] 46% | [3]; [7] -6% | [3]; [8] 67% | [4]; [7] -1% | [4]; [8] 12% | [4]; at 50.0 µM 69.1% | [5]; [7] -4% | [5]; [8] 53% | [6]; [7] -10% | [6]; [8] 56%

Source: PubChem BioAssay (NCI)
